# DT40 TDP1 CPT: growth inhibition of DT40 Tdp1-/-;hTDP1 cells with camptothecin (screen for TDP1 inhibitors); chicken DT40 Tdp1-/-;hTDP1 cells + 20 nM CPT, ATP luminescence, 48 h; Potency, µM (doses to about 46.2 µM), inactives show at the top dose activity change, negative = growth inhibition, usual class: inhibitors; 420,000 tested, 12% active; also: potency is read from the fitted curve at half-maximal effect; % is scaled to controls: 0 for no effect and ±100 for the full control effect; nearly all actives have a fitted effect of over 55% in size
#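 Cell growth measured by CellTiter-Glo luminescence after a minimum 48 h, 37 C compound exposure with 20 nM CPT in Tdp1-knockout DT40 cells stably expressing hTDP1, seeded 400/well; qHTS titration format.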
# IL1B secr inh: blocks inflammasome-driven IL-1 beta release. activity change, % at 57.5 µM. 360,000 tested, 4.7% active. THP-1 LPS/ATP IL-1B secretion, AlphaLISA, 16 h; stronger effect = lower value; in the data active = activity change below about -50%; inconclusive = mostly about -30% to -49%; also: % is scaled to controls: 0 for no effect and ±100 for the full control effect
#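 THP-1 cells pretreated 1 hr with compounds (up to 57.5 uM final), then stimulated with LPS (250 ng/mL final) plus ATP (1.25 mM final); secreted IL-1B measured by AlphaLISA after 16 hr, decreased signal indicating inhibition.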
# BCR signal inh: inhibitors of chronic active B-cell receptor signaling | ABC-DLBCL IkBa-CBG/CBR reporter, luminescence ratio, 4 h | Potency, µM (series often up to 46.1 µM), for inactives: at the highest dose activity change, negative = inhibition, most hits filed as inhibitors | 340,000 tested, 0.05% active; active = well fitted inhibition curve with a large enough effect in the signal ratio, with a control signal flat, not every such curve was filed as active; inconclusive = small, poorly fitted or top-dose-only effect, or effect the other way, or a change in a side signal; the % refers to the signal ratio;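 also: potency is read from the fitted curve at half-maximal effect; plate controls were basal doxycycline-induced cells for no effect and cells given 10 µM MG132 for full effect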
#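 Concentration-response series (up to 46 uM) were applied to TMD8 dual-reporter cells for 4 h at 37C with doxycycline. Green/red ratio, after filter-overlap correction, defined %Activity; red signal alone was normalised to basal cells and zero luminescence.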
# TDP1 cell noCPT: qHTS for Inhibitors of human tyrosyl-DNA phosphodiesterase 1 (TDP1): qHTS in cells in absence of CPT; DT40 Tdp1-/- hTDP1 cells, no CPT, ATP luminescence, 48 h; Potency, µM (series often up to 46.2 µM), inactives show at the top dose activity change, negative = growth inhibition, hits mostly inhibitors; 420,000 tested, 15% active; also: potency is read from the fitted curve at half-maximal effect; % is scaled to controls: 0 for no effect and ±100 for the full control effect; nearly all actives have a fitted effect of over 55% in size
#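 Camptothecin absent (DMSO only). Human TDP1-complemented DT40 knockout cells, 400 cells/well, 37 °C for minimum 48 hr; ATP measured via CellTiter-Glo, 30 min dark incubation, luminescence.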
# MCF10A rereplic: inducers of DNA re-replication in MCF 10A breast cells; MCF 10A DNA re-replication, Hoechst nuclear intensity, 48 h; Potency, µM (top dose mostly 46.1 µM), for the others: top-dose activity, positive = re-replication, most hits filed as activators; 350,000 tested, 2.9% active; AID 624296; also: potency is read from the fitted curve at half-maximal effect; % of control where 0% means no effect; nearly all actives have a fitted effect of over 50% in size
# SW480 rereplic: induces DNA re-replication in SW480 colon adenocarcinoma cells | Potency, µM (highest dose often 46.1 µM), inactives show at the highest dose re-replication activation, usual class: activators | 340,000 tested, 1.8% active | SW480 DNA re-replication, Hoechst DNA content imaging, 48 h; also: potency is read from the fitted curve at half-maximal effect; % of control where 0% means no effect; nearly all actives have a fitted effect of over 55% in size
#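 Hoechst fluorescence of nuclei (405 nm excitation, 500-530 nm emission) measured by plate-scanning imager after 48 hr compound exposure at 37 C; re-replication scored as increased number of nuclei with elevated intensity.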
# Active calls of the source: *; i = inactive; ? = inconclusive; · = no result given; [ ] = another dose, or the depositor's remark. Compounds with a hit are over-represented: about 19% of the library has one in this group of screens. Unless noted, calls follow the shape of the dose curve; as a rule, active = well fitted curve in the direction sought with a large enough effect; inconclusive = small, poorly fitted or top-dose-only effect, or another doubt; inactive = no such curve, though single readings can be large; an effect the other way counts as inactive or inconclusive.
SMILES,DT40 TDP1 CPT,IL1B secr inh,BCR signal inh,TDP1 cell noCPT,MCF10A rereplic,SW480 rereplic
O=C(CN1C(=O)S/C(=C\c2ccccc2Cl)C1=O)NCCCn1ccnc1,14.3%,-28.9,?,?,-7.2%,-8.7%
COc1ccc2[nH]c(=O)c(CN(Cc3cccs3)S(=O)(=O)c3cccc4nsnc34)cc2c1,-112.4%,-18.4,6.2%,10.3µM*,?,?
CCC(=O)Nc1ccc(NC(=O)c2cc3ccccc3o2)c(OC)c1,?,27.8,9.6%,10.3µM*,9.9%,29.6%
CC1CN(C(=O)CCC(=O)N2CCN(c3cccc(C(F)(F)F)c3)CC2)c2ccccc2O1 (centres undefined),18.4µM*,-22.2,-12.9%,20.6µM*,?,-25.9%
Cc1ccc(NC(=O)CN2C(=O)CSc3ccc(S(=O)(=O)N4CCCC4)cc32)cc1F,?,·,·,23.1µM*,·,·
CC1(C2CCN(Cc3c[nH]c4ccccc34)CC2)NC(=O)N(CCN2CCOCC2)C1=O (centres undefined),5.0%,·,·,-23.5%,·,·
COc1ccccc1N(CC(=O)N1CCCCCC1)S(C)(=O)=O,0.2%,5.2,·,-6.4%,0.326µM*,?
COc1ccc(NC(=O)C(C)Sc2cc(-c3ccccc3)nc(C)n2)cc1Cl (centres undefined),20.6µM*,·,·,20.6µM*,·,·
O=C(CNC(=O)C1CCCCC1)OCC(=O)c1ccc(-c2ccccc2)cc1,9.5%,·,·,-4.6%,·,·
COc1ccc2c(c1)nc(N)n2Cc1ccccc1,?,-98.3*,2.7%,?,27.0%,3.9%
CCOc1ccc(S(=O)(=O)n2nc(C)cc2C)c2ccccc12,23.1µM*,20.0,-4.3%,?,-3.4%,37.5%
CCn1c(NCc2ccc(OC)cc2)nc2ccccc21,-13.5%,-17.9,0.8%,?,-5.0%,?
COc1ccc(C(=O)CC(=O)c2ccccc2O)cc1OC,?,2.6,?,?,1.1%,-9.8%
O=C(Nc1ccccc1)c1c(F)cccc1F,-3.2%,-12.2,-15.5%,-11.3%,-1.8%,?
CCOC(=O)c1cccc(NC(=O)CCS(=O)(=O)c2ccc3c(c2)CC(=O)N3C)c1,-24.8%,·,·,-2.3%,·,·
NS(=O)(=O)c1ccc(CCNC(=O)c2cc([N+](=O)[O-])ccc2N2CCCCC2)cc1,3.1%,8.4,-0.6%,?,10.5%,-6.1%
CCOC(=O)N1CCN(C(=O)c2ccc(S(=O)(=O)Nc3ccc(C)cc3)cc2)CC1,9.2µM*,37.3,-0.4%,10.3µM*,-3.0%,-2.5%
CCOc1cccc2sc(NC(=O)CS(=O)(=O)c3ccc(C)cc3)nc12,-9.8%,·,11.9%,-27.3%,·,·
CC(=O)c1ccc(NC(=O)CSc2nnc(-c3ccoc3C)n2Cc2ccccc2)cc1,?,-66.7*,1.8%,-26.7%,9.6%,17.3%
Cn1c(=O)[nH]c(Nc2ccccc2)c([N+](=O)[O-])c1=O,21.4%,-7.6,-5.7%,-11.3%,15.8%,-143.8%
CC1CCCCN1CC(O)COCCC12CC3CC(CC(C3)C1)C2 (centres undefined),14.6µM*,-61.4*,-10.1%,18.4µM*,5.3%,?
CC(C)(CN1CCNCC1)NS(=O)(=O)c1ccc(Cl)cc1,23.1µM*,0.0,-3.0%,?,11.6µM*,3.6%
COCCN(Cc1ccccc1)C(=O)c1cc(-c2ccc(OC)c(OC)c2)nc2ccccc12,?,i,-4.6%,?,?,?
CCCOC(=O)C1=C(C)NC(=O)NC1c1cc2c(cc1Br)OCO2 (centres undefined),-2.9%,-0.5,-1.3%,-14.6%,-1.3%,-2.5%
COc1ccc(NC(=O)CC(c2ccc(F)cc2)c2ccc(OC)cc2)cc1 (centres undefined),?,-13.6,-1.2%,14.6µM*,-16.7%,0.5%
SMILES,DT40 TDP1 CPT,IL1B secr inh,BCR signal inh,TDP1 cell noCPT,MCF10A rereplic,SW480 rereplic
CC(C)(C)OC(=O)N1O[C@H]2C[C@@H]1[C@@H]1[C@@H]2N=NN1C12CC3CC(CC(C3)C1)C2,?,16.0,2.3%,?,-2.8%,20.6µM*
CCOC(=O)N1CCN(C(=O)c2ccc(Cn3c(=S)[nH]c4cc5c(cc4c3=O)OCO5)cc2)CC1,23.1µM*,-9.4,?,16.4µM*,13.0%,9.6%
CC(=O)c1cc2c(cc1NS(=O)(=O)c1ccc(C)cc1)OCCO2,23.1µM*,7.1,-0.1%,20.6µM*,14.6µM*,?
CCOC(=O)c1ccc(NC(=S)N(CCN(C)C)Cc2cccs2)cc1,16.4µM*,19.2,1.6%,?,29.9%,15.9%
CN(C)c1cccc(F)c1C(=O)NC(=O)Nc1ccc(Cl)cc1,5.17µM*,33.1,·,6.51µM*,10.3µM*,?
COc1ccccc1N(CC(O)COc1ccccc1)S(=O)(=O)c1ccccc1 (centres undefined),?,-0.4,1.9%,?,6.0%,?
Cc1ccc(NC(=S)N(CCN2CCCCC2)Cc2ccco2)cc1Cl,?,-97.9*,-1.8%,?,?,7.2%
Cc1ccc(CSCc2ccc(C(=O)NCCCN3CCOCC3)o2)cc1,?,11.5,-4.8%,6.51µM*,12.6%,-6.8%
COc1ccccc1CCNC(=O)C(=O)NCC(c1ccco1)S(=O)(=O)c1ccc(F)cc1 (centres undefined),16.4µM*,·,?,?,·,·
Cc1noc(C)c1NC(=O)Nc1ccc2c(c1)C(=O)N([C@H](C)CO)C[C@H](C)[C@H](CN(C)C)O2,4.8%,-1.3,0.1%,-9.7%,-4.2%,-3.9%
CC(C)CCn1c(=O)c2sccc2n2c(CCCC(=O)Nc3ccc(C(C)C)cc3)nnc12,?,·,·,14.6µM*,·,·
COc1cc(OC)c(OC)cc1/C=C/c1ccc2ccccc2[n+]1C,0.891µM*,·,·,0.708µM*,·,·
CC1(C)OC(=O)NC1c1ccccc1 (centres undefined),-2.6%,4.0,·,-3.2%,·,·
CCOC(=O)C1CCN(c2ncnc3c2cnn3C)CC1,3.3%,-1.4,-1.9%,-26.7%,-0.7%,10.6%
O=C(CC1SC(=Nc2ccccc2)N(CCc2ccccn2)C1=O)Nc1ccc(F)cc1 (centres undefined),?,-9.4,-9.8%,?,24.4%,-7.7%
CN1/C(=C/C(=S)NC(=O)C2CCC2)C(C)(C)c2ccccc21,16.4µM*,-14.6,-16.7%,18.4µM*,?,5.6%
CCCCOC(=O)Nc1ccc(C(C)C)cc1,4.4%,-59.9*,?,-19.9%,10.7%,0.0%
COc1ccc(CCNC(=O)CNC(=O)Cn2ccc3ccccc3c2=O)cc1OC,12.7%,4.0,-14.1%,-0.2%,-4.2%,-9.1%
O=Cc1cccn1-c1nccc(-c2ccco2)n1,-2.9%,1.8,7.7%,-18.2%,-27.6%,-38.2%[1.84 µM]
COc1ccc(-c2cnc(C(O)c3ccc(CN4CCCCC4)cc3)[nH]2)cc1 (centres undefined),-2.9%,-13.8,·,-12.7%,·,·
